Inconclusive results are not listed. Active and inactive are the calls of the source. How the source made its calls, unless noted: active means hit-call score of the fitted dose curve at least 0.9, where 1 is the maximum; inactive means score below 0.9.
What was measured:
[1] = CCTE_Shafer_MEA_acute_spike_number: CCTE's Neural Acute Assay for Total Number of Spikes, Shafer Lab (AID 2284008)
Outline: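 Using an adaptive detector set to 8x rms noise, spikes were counted in 40-min windows before and after compound addition (0.03-40 uM) to rat cortical networks at 37 C; the well-level change from baseline was analysed relative to DMSO.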

[2] = CCTE_Shafer_MEA_acute_firing_rate_mean: CCTE's Neural Acute Assay for Mean Firing Rate, Shafer Lab (AID 2284009);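 further: analyzed for loss of signal so actives lower firing rate relative to DMSO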
Outline: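 Rat cortical neuron cultures matured to DIV 13 or 15, equilibrated 20 min at 37 C, then recorded 40 min for baseline. Compound (0.03-40 uM) added and a further 40 min recorded; percent change in mean firing rate calculated per well.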

[3] = CCTE_Harrill_HTTr_Viability_MCF7: CCTE's 6-hour Cell Viability Assessment for the High-Throughput Transcriptomics (HTTr) Platform, in MCF-7 cells cultured in DMEM + 10% fetal bovine serum, Harrill Lab (AID 2284010)
Outline: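 Eight-point concentration series, six-hour exposure. Propidium iodide exclusion imaged to assess membrane integrity as a cytotoxicity readout; bidirectional fitting was done with DMSO as negative control and activity baseline.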

[4] = CCTE_Harrill_HTTr_Apoptosis_MCF7: CCTE's 6-hour Apoptosis Assessment for the High-Throughput Transcriptomics (HTTr) Platform, in MCF-7 cells cultured in DMEM + 10% fetal bovine serum, Harrill Lab (AID 2284011)
Outline: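 Apoptosis in MCF-7 cells grown in DMEM with 10% fetal bovine serum was scored after a six hour exposure by high content imaging of caspase-3/7 activation (CellEvent Caspase 3/7 Green), with DMSO serving as negative control and baseline.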

[5] = CCTE_Harrill_HTTr_CellCount_MCF7: CCTE's Cell Proliferation Assessment for the High-Throughput Transcriptomics (HTTr) Platform, Harrill Lab (AID 2284012; active means hit-call score of the fitted dose curve at least 0.9, where 1 is the maximum;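 further: count of Hoechst-stained nuclei per well by high-content imaging in MCF-7 cells; cells exposed to compound for six hours; intended direction is loss of nuclei count meaning fewer cells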)
Outline: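 For this full-screen endpoint, MCF-7 cultures received eight compound dilutions for six hours. Well nuclei counts from Hoechst imaging were analyzed relative to DMSO.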

[6] = CCTE_Shafer_MEA_acute_burst_number: CCTE's Neural Acute Assay for Single-Electrode Bursts, Shafer Lab (AID 2284013)
Outline: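 Percent change in single-electrode burst number per well, from 40-min recordings taken before and after adding compound (0.03-40 uM) to primary rat cortical neurons on MEA plates at DIV 13 or 15, 37 C.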

[7] = CCTE_Shafer_MEA_acute_burst_duration_mean: CCTE's Neural Acute Assay for Mean Burst Duration, Shafer Lab (AID 2284014);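 further: hits are decreases in mean burst duration relative to DMSO controls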
Outline: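 Rat cortical cultures, DIV 13/15; 40 min baseline, then 40 min with compound (0.03-40 uM), 37 C. Spikes: 300-5000 Hz band-pass, 8x rms threshold. Read-out: % change in mean single-electrode burst duration, DMSO-referenced, loss direction.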

[8] = CCTE_Shafer_MEA_acute_per_burst_spike_number_mean: CCTE's Neural Acute Assay for Average Number of Spikes Per Burst, Shafer Lab (AID 2284015);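 further: hits are decreases in mean spikes per burst versus baseline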
Outline: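 Read-out: percent change in mean spikes per burst, each well's post-exposure 40-min recording versus its own 40-min baseline. Rat cortical cultures, DIV 13 or 15, compounds 0.03-40 uM; DMSO is negative control, loss-of-signal fitting.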

[9] = CCTE_Shafer_MEA_acute_interburst_interval_mean: CCTE's Neural Acute Assay for Mean Interburst Interval, Shafer Lab (AID 2284016);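 further: percent change of mean interburst interval versus each well's own pre-dose baseline; curves fitted for decrease in interburst interval relative to DMSO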
Outline: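 Rat cortical cultures, DIV 13/15; 20 min equilibration, 40 min baseline, compound 0.03-40 uM, 40 min re-recording, 37 C. Spikes detected at 8x rms noise (300-5000 Hz band-pass). Endpoint: % change in interburst interval, fitted in loss direction vs DMSO.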

[10] = CCTE_Shafer_MEA_acute_burst_percentage_mean: CCTE's Neural Acute Assay for Percentage of Spikes in a Burst, Shafer Lab (AID 2284017)
Outline: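 Rat cortical cultures, DIV 13/15, 37 C. Spikes detected at 8x rms noise (300-5000 Hz band-pass). Burst spikes/total spikes averaged across electrodes per well; % change post- vs pre-treatment (40 min each), loss-of-signal fit vs DMSO.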

[11] = CCTE_Shafer_MEA_acute_burst_percentage_std: CCTE's Neural Acute Assay for Standard Deviation of Burst Percentage, Shafer Lab (AID 2284018);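 further: fitted in the negative direction so actives lower burst percentage SD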
Outline: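 Rat primary cortical neurons on 48-well MEAs, DIV 13 or 15, 37 C. 40-min baseline then 40-min recording with compound (0.03-40 uM); well-level SD of per-electrode burst spike percentage, expressed as percent change from baseline.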

[12] = CCTE_Shafer_MEA_acute_per_network_burst_spike_number_mean: CCTE's Neural Acute Assay for Average Number of Spikes in a Network Burst, Shafer Lab (AID 2284019);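 further: curve fitted for loss of signal so actives reduce spikes per network burst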
Outline: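 Rat cortical cultures, DIV 13/15; spike threshold 8x rms noise, 300-5000 Hz band-pass, 12.5 kHz sampling; wells need >/= 10 active electrodes. Compound 0.03-40 uM, 40 min, 37 C; % change vs own baseline, DMSO negative control.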

[13] = CCTE_Shafer_MEA_acute_per_network_burst_spike_number_std: CCTE's Neural Acute Assay for Standard Deviation of Number of Spikes in a Network Burst, Shafer Lab (AID 2284020);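 further: fitted for decrease in spike-number SD versus DMSO so actives lower it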
Outline: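 Rat cortical cultures, DIV 13/15, 37 C; 20-min stabilisation, 40-min baseline, compound 0.03-40 uM, 40-min re-record. Spikes detected at 8x rms noise (300-5000 Hz band-pass). Readout: % change from baseline in per-burst spike-number SD.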

[14] = CCTE_Shafer_MEA_acute_per_network_burst_electrodes_number_mean: CCTE's Neural Acute Assay for Mean Number of Electrodes in a Network Burst, Shafer Lab (AID 2284021);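 further: curves fitted for decreases only so hits reduce electrodes per burst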
Outline: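 Percent change from baseline in average electrode count per network burst, rat cortical cultures on 48-well MEAs; 40-min recordings each side of exposure, DIV 13 or 15; threshold 8x rms noise; DMSO as negative control.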

[15] = CCTE_Shafer_MEA_acute_network_burst_percentage: CCTE's Neural Acute Assay for Percentage of Network Bursts, Shafer Lab (AID 2284022);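 further: rat primary cortical neuron networks on multiwell MEA recorded 40 min; curves fitted for loss so actives lower network burst percentage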
Outline: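 On DIV 13 or 15, at least three wells of rat cortical neurons per compound are dosed at 0.03-40 uM. Spontaneous firing is detected at 8x rms noise for 40 min before and after dosing at 37 C. The percent change in network-burst spike share is reported.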

[16] = CCTE_Shafer_MEA_acute_cross_correlation_area: CCTE's Neural Acute Assay for Area of Cross Correlation, Shafer Lab (AID 2284024);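 further: area under pooled inter-electrode spike cross-correlation near zero lag as percent change from own baseline; curves fitted for loss of cross-correlation area so actives lower synchrony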
Outline: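 Extracellular recordings from cultured rat cortical neurons measure network synchrony as cross-correlation area; each well's post-compound value (0.03-40 uM, 40 min) is compared with its own 40 min baseline to give percent change.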

[17] = CCTE_Shafer_MEA_acute_cross_correlation_HWHM: CCTE's Neural Acute Assay for Cross Correlation at Half Width at Half Maximum, Shafer Lab (AID 2284026);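 further: spontaneous network firing of rat primary cortical neurons on multiwell microelectrode arrays; percent change per well from pre-dose baseline in spike cross-correlogram half width; hits are a decrease in cross-correlogram half width relative to DMSO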
Outline: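 Percent change in cross-correlogram half width at half maximum, narrower meaning more synchrony, was derived per well from paired 40-min recordings before and during exposure to 0.03-40 uM compound in rat cortical cultures at 37 C.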

[18] = CCTE_Shafer_MEA_acute_synchrony_index: CCTE's Neural Acute Assay for Synchrony, Shafer Lab (AID 2284027);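 further: network synchrony index of spontaneous spiking in primary rat cortical neurons on MEAs; fitted for loss of signal so actives lower synchrony relative to DMSO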
Outline: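 Acute exposure of rat primary cortical neurons (DIV 13 or 15) at 0.03-40 uM. Synchrony index, 40 min before vs after, as % change relative to DMSO control.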

[19] = CCTE_Shafer_MEA_dev_firing_rate_mean: CCTE's Neural Network Formation Assay for Mean Firing Rate, Shafer Lab (AID 2284031)
Outline: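 Extracellular spike frequency, AUC over DIV 5–12 recordings, in rat cortical neuron MEA cultures dosed from plating; loss direction vs DMSO.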

[20] = CCTE_Shafer_MEA_dev_per_burst_spike_percent: CCTE's Neural Network Formation Assay for Percent of Spikes in a Burst, Shafer Lab (AID 2284032);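 further: fitted as a decrease in burst spike percentage below DMSO baseline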
Outline: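 Value is trapezoidal AUC over recordings on days 5, 7, 9 and 12 of the well-mean fraction of spikes falling in single-electrode bursts; rat cortical cultures exposed continuously from plating, treatment renewed DIV 5 and 9, fitted downward against DMSO.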

[21] = CCTE_Shafer_MEA_dev_active_electrodes_number: CCTE's Neural Network Formation Assay for Number of Active Electrodes, Shafer Lab (AID 2284040; active means hit-call score of the fitted dose curve at least 0.9, where 1 is the maximum;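 further: potency for loss of active electrodes versus DMSO so lower counts are hits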)
Outline: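 Developing rat cortical networks on MEAs, exposed DIV 0–12. Value is the AUC of active-electrode counts (≥5 spikes/min) from days 5, 7, 9, 12, relative to DMSO.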

[22] = CCTE_Shafer_MEA_dev_burst_rate: CCTE's Neural Network Formation Assay for Burst Rate, Shafer Lab (AID 2284042)
Outline: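 Cells plated, treated day 0; recorded DIV 5, 7, 9, 12; fed and re-treated DIV 5, 9. Endpoint: bursts per recording time, active-electrode well mean, trapezoidal AUC, fitted in decreasing direction against DMSO baseline.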

[23] = CCTE_Shafer_MEA_dev_bursting_electrodes_number: CCTE's Neural Network Formation Assay for Number of Bursting Electrodes, Shafer Lab (AID 2284043; active means hit-call score of the fitted dose curve at least 0.9, where 1 is the maximum;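 further: potency is for loss of bursting electrodes relative to DMSO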)
Outline: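 Rat cortical primary neurons, 48-well MEA, 16 electrodes/well; dosing DIV 0–12, re-dosed with full media change DIV 5, 9. Recordings DIV 5/7/9/12, AxIS adaptive spike detector; bursting electrode = ≥1 burst/2 min. AUC across days; loss of signal vs DMSO.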

[24] = CCTE_Shafer_MEA_dev_per_burst_interspike_interval: CCTE's Neural Network Formation Assay for Burst Interspike Interval, Shafer Lab (AID 2284044);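 further: potency for a decrease of within-burst interspike interval below DMSO level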
Outline: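 Spontaneous activity of maturing rat cortical networks is recorded on DIV 5, 7, 9 and 12 under chronic compound exposure beginning at plating. Endpoint: burst interspike interval well-mean, collapsed into trapezoidal AUC and fitted in the negative direction relative to DMSO.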

[25] = CCTE_Shafer_MEA_dev_burst_duration_mean: CCTE's Neural Network Formation Assay for Mean Burst Duration, Shafer Lab (AID 2284045)
Outline: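 Rat cortical cultures, 1.5 x 10^5 cells/well with laminin drop; continuous dosing days 0–12, media plus treatment refreshed DIV 5, 9. AxIS adaptive spike detection; mean single-electrode burst duration, AUC over four recordings, negative direction vs DMSO.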

[26] = CCTE_Shafer_MEA_dev_interburst_interval_mean: CCTE's Neural Network Formation Assay for Mean Interburst Interval, Shafer Lab (AID 2284046);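 further: well-mean interburst interval of bursting electrodes as AUC over four recording days; curve fitted for decrease in interburst interval relative to DMSO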
Outline: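 Developing rat cortical networks on 48-well MEAs receive compound from the day of plating. Burst intervals from each active electrode are averaged per well, and AUC over the recording days is fitted in the negative direction against DMSO.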

[27] = CCTE_Shafer_MEA_dev_inter_network_spike_interval_mean: CCTE's Neural Network Formation Assay for Mean Inter-network Spike Interval, Shafer Lab (AID 2284047)
Outline: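 Rat cortical cultures, 1.5 x 10^5 cells/well on 48-well MEA plates; continuous exposure days 0–12, medium and compound refreshed DIV 5, 9. Mean time between consecutive network-spike peaks; AUC across DIV 5/7/9/12; DMSO baseline, negative fitting direction.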

[28] = CCTE_Shafer_MEA_dev_network_spike_number: CCTE's Neural Network Formation Assay for Number of Network Spikes, Shafer Lab (AID 2284048);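 further: synchronized bursts across electrodes counted on days 5 7 9 12 and integrated as AUC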
Outline: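 Rat cortical primary cultures on 48-well MEA (16 electrodes/well); continuous exposure DIV 0–12, full medium and treatment exchange DIV 5, 9. Readout: network spike count, AxIS adaptive detection, recordings DIV 5/7/9/12 collapsed to AUC; loss-of-signal fit, DMSO baseline.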

[29] = CCTE_Shafer_MEA_dev_network_spike_peak: CCTE's Neural Network Formation Assay for Mean Number of Electrodes in Network Spike, Shafer Lab (AID 2284049);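 further: fitted for loss of signal meaning fewer electrodes in network spikes than DMSO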
Outline: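 Network-spike peak electrode count from recordings on days 5, 7, 9 and 12 was combined as trapezoidal area under the curve. Rat cortical cultures were treated continuously from plating, with compound renewed at each feed (DIV 5, 9); fits versus DMSO.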

[30] = CCTE_Shafer_MEA_dev_spike_duration_mean: CCTE's Neural Network Formation Assay for Mean Spike Duration, Shafer Lab (AID 2284051);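 further: mean network spike duration pooled as area under curve over DIV 5 to 12 recordings; potency for a decrease in mean network spike duration versus DMSO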
Outline: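 Readout is the average length of network spikes, clustered firing across electrodes, summed over DIV 5, 7, 9 and 12 as area under the curve. Neurons from rat cortex developed networks on MEA plates under continuous 12-day exposure.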

Measured: AC50

O=C1CC2(CCCC2)CC(=O)N1CCCCN1CCN(c2ncccn2)CC1
active: [12] 1.01 µM | [14] 2.98 µM | [20] 15 µM | [21] 9.97 µM | [23] 15 µM | [24] 2.98 µM | [29] 15 µM | [30] 15 µM
inactive: all other assays above
